High-throughput results deposited in PubChem BioAssay by National Center for Advancing Translational Sciences (NCATS).
Coupling enz = inhibits coupling enzyme system, counter-screen for aldolase hits; coupling enzyme system counterscreen, AmpLite Red fluorescence; activity change, negative = inhibition, % at 58.2 µM, hits read low; hit rate 0.67% among 290,000; AID 2472; in the data active means activity change below about -30%
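Final compound at 57.5 uM, incubated 10 min at RT with coupling enzyme reagent (glyceraldehyde-3-phosphate), then 20 min with substrate and AmpLite Red detection. Fluorescence read at 525/598 nm; tests interference with the coupling assay, not aldolase inhibition.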
ELG1 DNA repair = ELG1-dependent DNA repair inhibition | HEK293T ELG1-luciferase reporter, luminescence, 16 h; DNA damage induced by 5-fluorouridine | Potency, µM (titrated, usually from 46.1 µM), without a hit: at the highest dose activity change, negative = inhibition, most hits filed as inhibitors | hit rate 2.3% among 330,000 | AID 504467; further: potency means the concentration at half of the fitted maximal effect; nearly all actives have a fitted effect of over 55% in size
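5-Fluorouridine DNA damage + compound/DMSO, 2,000 cells/well, 16 h, 37 °C/5% CO2. ONE-Glo, 30 min RT, luminescence. Readout = decrease in reporter signal.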
TSHR antagonist = blocks TSH signaling through the human TSH receptor | TSHR-expressing cells, TSH-stimulated cAMP HTRF, 2 h; active compounds read low | activity change, negative = inhibition, % at 11.5 µM | hit rate 0.2% among 330,000 | AID 504810;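 active means activity change below a set negative limit, meaning inhibition stronger than a set level, cut at about -70% in these data; inconclusive means activity change between two set negative limits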
Target sequence (P16473 whole entry, looked up): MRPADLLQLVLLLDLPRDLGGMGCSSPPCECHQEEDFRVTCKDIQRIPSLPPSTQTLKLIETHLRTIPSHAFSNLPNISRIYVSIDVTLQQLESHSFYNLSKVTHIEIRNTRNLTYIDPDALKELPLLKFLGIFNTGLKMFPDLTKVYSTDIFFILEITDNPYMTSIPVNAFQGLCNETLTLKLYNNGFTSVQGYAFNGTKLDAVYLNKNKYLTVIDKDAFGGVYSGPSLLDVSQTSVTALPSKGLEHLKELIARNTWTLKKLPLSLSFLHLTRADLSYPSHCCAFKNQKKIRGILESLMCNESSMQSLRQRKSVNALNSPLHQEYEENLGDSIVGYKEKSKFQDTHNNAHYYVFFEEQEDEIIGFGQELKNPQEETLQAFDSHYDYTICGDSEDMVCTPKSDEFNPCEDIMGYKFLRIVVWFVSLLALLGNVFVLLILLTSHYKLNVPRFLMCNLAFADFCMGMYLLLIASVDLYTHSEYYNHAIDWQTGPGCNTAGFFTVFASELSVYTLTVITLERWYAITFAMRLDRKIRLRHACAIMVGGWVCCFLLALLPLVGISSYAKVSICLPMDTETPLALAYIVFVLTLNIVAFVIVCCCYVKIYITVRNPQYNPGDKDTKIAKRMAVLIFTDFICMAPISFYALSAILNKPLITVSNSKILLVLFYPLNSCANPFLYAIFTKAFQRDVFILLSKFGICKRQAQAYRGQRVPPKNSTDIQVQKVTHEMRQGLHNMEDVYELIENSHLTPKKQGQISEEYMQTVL
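Freshly harvested TSHR cells receive pin-tooled compound, then EC80 TSH at 4nM final. After 2 hours at 37 deg C, antibody in lysis buffer and cAMP-d2 are added; 30 minutes at ambient temperature precede the HTRF read.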
RORg inh = ROR gamma (mouse) transcription inhibition; hit rate 5.4% among 310,000; Potency, µM (doses to about 53.6 µM), inactives show at the highest dose activity change, negative = inhibition, most hits filed as inhibitors; P51450; Drosophila S2 Gal4-RORgamma UAS-luciferase reporter, 20 h; further: potency means the concentration at half of the fitted maximal effect; nearly all actives have a fitted effect of over 60% in size
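ROR gamma transcriptional activity was tracked as Gal4-UAS luciferase output in stably transfected Drosophila Schneider cells, with compound added 1 hr before 700 uM copper sulfate induction and a 20 hr ambient-temperature incubation.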
VP16 counter = inhibits Gal4-VP16 luciferase reporter, ROR gamma counter-screen; hit rate 3.5% among 310,000; AID 2546; Potency, µM (series often up to 53.6 µM), without a hit: at the top dose activity, negative = inhibition, most hits filed as inhibitors; Drosophila S2 Gal4-VP16 UAS-luciferase, luminescence, 20 h;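 further: Gal4-VP16 expression switched on by copper sulfate through the metallothionein promoter; potency means the concentration at half of the fitted maximal effect; nearly all actives have a fitted effect of over 50% in size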
An asterisk follows results filed as active; [ ] = dose if it differs, or a comment. An excerpt weighted towards active compounds, which were near 8% of everything screened. Unless noted, the call rests on the fitted dose curve; in most records, active means well fitted curve in the direction sought with a large enough effect; inconclusive means small, poorly fitted or top-dose-only effect, or another doubt; inactive means no such curve, though single readings can be large; an effect the other way counts as inactive or inconclusive. On the % scale 0 is the no-effect control and ±100 the full control effect.

For S=C(NCC1CC1)N/N=C/c1ccccc1Cl the results were Coupling enz 0, ELG1 DNA repair -5%, TSHR antagonist -5, RORg inh 5.6µM* and VP16 counter inconclusive.
CCSc1nnc(NC(=O)C2CCN(S(=O)(=O)c3ccccc3C(F)(F)F)CC2)s1 was read as Coupling enz 2, ELG1 DNA repair 23µM*, TSHR antagonist 3, RORg inh inconclusive and VP16 counter 10%.
Screening O=C(NC(=S)N1CCN(C/C=C/c2ccccc2)CC1)c1ccco1 returned Coupling enz 2, ELG1 DNA repair -18%, TSHR antagonist -1, RORg inh 1.1µM* and VP16 counter 4µM*.
For CCC(C)n1c(SCC(=O)NC(=O)c2cccn2C)nc2ccccc2c1=O (stereo not given) the results were Coupling enz -1, ELG1 DNA repair inconclusive, TSHR antagonist -19, RORg inh 14µM* and VP16 counter inconclusive.
Screening O=C1C(NS(=O)(=O)c2cccs2)=C(N2CCN(Cc3ccccc3)CC2)C(=O)c2ccccc21 returned Coupling enz -28, ELG1 DNA repair 23µM*, TSHR antagonist 1, RORg inh -17% and VP16 counter 7%.
For COc1ccc(NS(=O)(=O)c2ccc(O)c(C(=O)OCC(=O)NC(C)C3CC4CCC3C4)c2)cc1 (stereo not given) the results were Coupling enz 6, ELG1 DNA repair -10%, TSHR antagonist -6, RORg inh inconclusive and VP16 counter -4%.
`COc1ccccc1-c1nnc(NC(=O)c2ccccc2F)o1` gave Coupling enz -4, ELG1 DNA repair 14%, TSHR antagonist -4, RORg inh 2µM* and VP16 counter 2.8µM*.
Cc1[nH]c(=O)[nH]c(=O)c1/C=N/NC(=O)[C@H](C)N was read as Coupling enz 1, ELG1 DNA repair 6%, TSHR antagonist 0, RORg inh 112µM* and VP16 counter inconclusive.
Screening O=c1[nH]c(-c2ccccn2)cc2ccccc12 returned Coupling enz -2, ELG1 DNA repair inconclusive, TSHR antagonist -5, RORg inh 5µM* and VP16 counter inconclusive.
For CC[C@@]1([C@@H]2O[C@@H]([C@H]3O[C@@](O)(CO)[C@H](C)C[C@@H]3C)C[C@@H]2C)CC[C@@H]([C@]2(C)CCC3(C[C@H](O)[C@@H](C)[C@@H]([C@@H](C)[C@@H](OC)[C@H](C)C(=O)O)O3)O2)O1 (stereo not given in full) the results were Coupling enz -3, RORg inh inconclusive and VP16 counter inconclusive.
For Cc1ccccc1CNS(=O)(=O)c1csc(C(N)=O)c1 the results were ELG1 DNA repair 8%, TSHR antagonist 26, RORg inh 4% and VP16 counter -7%.
`CCCCOc1ccc(Cc2n[nH]c(=S)n2N)cc1` gave Coupling enz 3, ELG1 DNA repair -1%, TSHR antagonist 10, RORg inh -2%[10 µM] and VP16 counter -9%.
`CC(C)(C)n1nnnc1C(c1cccs1)N1CCN(c2ccccc2)CC1` (stereo not given) gave Coupling enz 0, ELG1 DNA repair 1%, TSHR antagonist -4, RORg inh 4% and VP16 counter 11%.
Screening O=C(NCc1ccccc1)c1csc(-c2cccnc2)n1 returned Coupling enz 3, ELG1 DNA repair 5.8µM*, TSHR antagonist 7, RORg inh 18% and VP16 counter 4%.
Cc1ccc(C(=O)NC(=S)Nc2ccccc2C(F)(F)F)cc1 was read as Coupling enz -2, ELG1 DNA repair 16%, TSHR antagonist -2, RORg inh 4.5µM* and VP16 counter inconclusive.
`COc1ccc(CN=C(Nc2ccccc2)SC2CC(=O)NC2=O)cc1` (stereo not given) gave Coupling enz 0, ELG1 DNA repair inconclusive, TSHR antagonist -21, RORg inh 13µM* and VP16 counter -9%.
For CCn1c2ccccc2c2cc(/C=N/NC(=O)c3ccncc3)ccc21 the results were Coupling enz -1, ELG1 DNA repair inconclusive, TSHR antagonist -4, RORg inh 8.9µM* and VP16 counter inconclusive.
`COc1cccc(/C=N/NC(=S)Nc2cccnc2)c1` gave Coupling enz 1, ELG1 DNA repair inconclusive, TSHR antagonist 1, RORg inh 2.5µM* and VP16 counter 3.2µM*.
Screening N=c1ccn(Cc2ccccc2Cl)cc1 returned Coupling enz 4, ELG1 DNA repair -16%, TSHR antagonist 0, RORg inh 13% and VP16 counter -4%.
For CCC(Cc1ccccc1)NC(=O)c1ccc2nc(N3CCOCC3)sc2c1 (stereo not given) the results were Coupling enz 3, ELG1 DNA repair inconclusive, TSHR antagonist -2, RORg inh 32% and VP16 counter 8%.
Screening COc1ccc(C(=O)Nc2ccccc2SCc2cc(=O)n3nc(C)sc3n2)cc1OC returned Coupling enz 3, ELG1 DNA repair 13%, TSHR antagonist -1, RORg inh 1% and VP16 counter -2%.
Screening CC(=O)N(C)c1ccc(NC(=S)NC(=O)/C=C/c2ccco2)cc1 returned Coupling enz 0, ELG1 DNA repair inconclusive, TSHR antagonist -23, RORg inh 10µM* and VP16 counter -29%.
For CC1=NN(C2=NS(=O)(=O)c3ccccc32)C(C)(O)C1 (stereo not given) the results were Coupling enz -1, ELG1 DNA repair 27%, TSHR antagonist -4, RORg inh 1.3µM* and VP16 counter 3.5µM*.
For O=S(=O)(c1cccc2cccnc12)N1CCCCC1 the results were ELG1 DNA repair 9%, TSHR antagonist 14, RORg inh 2% and VP16 counter 1%.
`CCc1cc(C(=O)c2ccc(Br)cc2)c(NC(=O)CN(CC)CC)s1` gave Coupling enz 1, ELG1 DNA repair -26%, TSHR antagonist -22, RORg inh 6.3µM* and VP16 counter 11µM*.
COC(=O)c1sc2cc(C(F)(F)F)cnc2c1-c1cccnc1 was read as Coupling enz -1, ELG1 DNA repair 3%, TSHR antagonist -5, RORg inh -18% and VP16 counter -9%.
Screening CC1(C)NC(=O)N(CC(=O)OCC(=O)N2CCN(S(=O)(=O)c3ccccc3)CC2)C1=O returned ELG1 DNA repair 20% and TSHR antagonist -1.
CCOc1cc(N2CCOCC2)c(OCC)cc1NC(=O)CN1C(=O)N(C)C2(CCCCC2)C1=O was read as ELG1 DNA repair -2% and TSHR antagonist -4.
For CC(=O)Nc1ccc(NC(=O)C(F)(F)F)cc1 the results were Coupling enz 1, ELG1 DNA repair 9%, TSHR antagonist 23, RORg inh -8% and VP16 counter 4%.
`N#C/C(=C\c1cccnc1)c1ccc([N+](=O)[O-])cc1` gave Coupling enz -2, ELG1 DNA repair inconclusive, TSHR antagonist 0, RORg inh inconclusive and VP16 counter 13µM*.
